RORg inh = ROR gamma (mouse) transcription inhibition; Drosophila S2 Gal4-RORgamma UAS-luciferase reporter, 20 h; AID 2551; Potency, µM (titrated, usually from 53.6 µM), without a hit: at the top dose activity change, negative = inhibition, usual class: inhibitors; P51450; 5.4% of 310,000 active; also: potency is read from the fitted curve at half-maximal effect; nearly all actives have a fitted effect of over 60% in size
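ROR gamma transcriptional activity was tracked as Gal4-UAS luciferase output in stably transfected Drosophila Schneider cells, with compound added 1 hr before 700 uM copper sulfate induction and a 20 hr ambient-temperature incubation.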
ELG1 repair inh = ELG1-dependent DNA repair inhibition. HEK293T ELG1-luciferase reporter, luminescence, 16 h; DNA damage induced by 5-fluorouridine. Potency, µM (series often up to 46.1 µM), for inactives: top-dose activity change, negative = inhibition, hits mostly inhibitors. 2.3% of 330,000 active; also: potency is read from the fitted curve at half-maximal effect; nearly all actives have a fitted effect of over 55% in size
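5-Fluorouridine DNA damage + compound/DMSO, 2,000 cells/well, 16 h, 37 °C/5% CO2. ONE-Glo, 30 min RT, luminescence. Readout = decrease in reporter signal.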
Gal4-VP16 FLuc = counter-screen for ROR gamma inhibitors: Gal4-VP16 reporter; Drosophila S2 Gal4-VP16 UAS-luciferase, luminescence, 20 h; Potency, µM (top dose mostly 53.6 µM), for inactives: at the highest dose activity, negative = inhibition, usual class: inhibitors; 3.5% of 310,000 active;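 also: Gal4-VP16 expression switched on by copper sulfate through the metallothionein promoter; potency is read from the fitted curve at half-maximal effect; nearly all actives have a fitted effect of over 50% in size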
B2AR arrestin = beta2AR (human) beta-arrestin recruitment activity. P07550. beta-arrestin recruitment to beta2AR, cell-based reporter. Potency, µM (titrated, usually from 46.1 µM), for inactives: at the highest dose activation, usual class: activators. 0.02% of 330,000 active;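 also: potency is read from the fitted curve at half-maximal effect; 0% = DMSO controls and full agonism = EC100 isoproterenol or metaproterenol; nearly all actives have a fitted effect of over 65% in size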
Target sequence (P07550 whole entry, looked up): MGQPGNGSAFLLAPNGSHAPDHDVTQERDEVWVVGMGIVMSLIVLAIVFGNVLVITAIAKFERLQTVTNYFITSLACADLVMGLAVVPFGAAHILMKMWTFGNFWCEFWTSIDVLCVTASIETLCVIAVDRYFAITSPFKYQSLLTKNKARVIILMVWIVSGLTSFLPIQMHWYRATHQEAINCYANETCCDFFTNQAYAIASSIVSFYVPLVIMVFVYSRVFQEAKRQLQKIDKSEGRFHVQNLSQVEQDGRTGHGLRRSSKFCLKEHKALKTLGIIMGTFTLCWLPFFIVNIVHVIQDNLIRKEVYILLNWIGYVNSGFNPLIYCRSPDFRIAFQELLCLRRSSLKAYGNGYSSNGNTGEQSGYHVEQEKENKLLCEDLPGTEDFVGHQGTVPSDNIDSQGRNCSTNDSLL
TSHR antag = antagonists of human thyroid stimulating hormone receptor | activity change, negative = inhibition, % at 11.5 µM | 0.2% of 330,000 active | TSHR-expressing cells, TSH-stimulated cAMP HTRF, 2 h; hits give low values;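 active = activity change below a set negative limit, meaning inhibition stronger than a set level, cut at about -70% in these data; inconclusive = activity change between two set negative limits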
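Read-out is FRET at 665 nm (cryptate excitation 337 nm) from a cryptate-tagged anti-cAMP antibody, competed by cell cAMP against cAMP-d2. Compounds are tested on freshly harvested TSHR cells challenged with 4nM TSH (EC80) for 2 hours at 37 deg C.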
* hit, by the source's call; ? = inconclusive; . = not tested or not shown; [ ] = dose if it differs, or a comment. A selection: hits, their analogues and other compounds. The true share with any hit is near 7.5%. Unless noted, calls follow the shape of the dose curve; as a rule, active = well fitted curve in the direction sought with a large enough effect; inconclusive = small, poorly fitted or top-dose-only effect, or another doubt; inactive = no such curve, though single readings can be large; an effect the other way counts as inactive or inconclusive. Unless noted, % is scaled to controls: 0 for no effect and ±100 for the full control effect.

SMILES	RORg inh	ELG1 repair inh	Gal4-VP16 FLuc	B2AR arrestin	TSHR antag
CCCCn1c(N)c(C(=O)OCCOC)c2nc3ccccc3nc21	-6.3%	8.2µM*	5.2%	0.6%	-6.4
CCCOc1ccc(C(=O)NC(=S)N2C[C@H]3C[C@H](C2)c2cccc(=O)n2C3)cc1	8.91µM*	?	?	-3.5%	-4.7
CCn1c(NN=O)nc2ccccc21	0.501µM*	0.0%	?	0.2%	-2.3
C=CC(=O)OCC(CC)CCCC (configuration not stated)	-0.2%	.	-7.5%	.	.
COc1cc2c(c3oc4cccc(O)c4c(=O)c13)C1C=CO[C@@H]1O2 (some centres not stated)	12.6µM*	.	10µM*	.	.
Cl.Cl.Cl.Cl.Cl.Cl.N.N.N.N.NNNNN.NNNNN.O.O.[Ru].[Ru].[Ru]	17.7%	.	-16.9%	.	.
CCCC(Cn1cncn1)c1ccc(Cl)cc1Cl (configuration not stated)	-20.0%	.	15.0%	.	.
Nc1c(C(=O)NCCCc2ccccc2)c2nc3ccccc3nc2n1Cc1cccs1	?	14.6µM*	?	0.4%	14.1
COc1ccc(-n2c(O)c(/C(C)=N/Nc3ccccc3)c(=O)[nH]c2=O)cc1	26.0%	7.3µM*	-3.1%	-0.3%	3.8
N#Cc1nn(-c2c(Cl)cc(C(F)(F)F)cc2Cl)c(N)c1S(=O)C(F)(F)F (configuration not stated)	?	.	20µM*	.	.
CC(=O)OC(CC(=O)O)C[N+](C)(C)C (configuration not stated)	-1.8%	18.4µM*	9.0%	-0.3%	13.5
COCCCNC(=S)NNC(=O)c1ccc(C(C)(C)C)cc1	-42.3%	?	-20.2%	-0.4%	0.3
OC[P+](CO)(CO)CO	-10.7%	.	0.9%	.	.
N#CSCSC#N	1.12µM*	.	0.447µM*	.	.
CN1CCCCC1Cn1cc(C(=O)c2cc([N+](=O)[O-])ccc2I)c2ccccc21 (configuration not stated)	24.0%	.	0.9%	.	.
CCOP(=O)(OCC)c1nc(-c2ccc(Cl)cc2)oc1NCc1ccccc1	43.3%	23.1µM*	-2.5%	0.0%	-8.2
CCCCn1c(N)c(C(=O)OCC2CCCO2)c2nc3ccccc3nc21 (configuration not stated)	-10.0%	9.2µM*	-22.7%	0.0%	6.1
COC(=O)C12CC3=CC(CC3=O)Cc3ccccc3[C@@H]1CNC2=O (some centres not stated)	-11.2%	.	1.4%	.	.
CC(=O)c1cn(Cc2ccccc2F)c2ccccc12	27.9%	?	7.08µM*	0.5%	-26.5
CC(C)=CCCC1(C)C=Cc2c(O)c3c(c(CC=C(C)C)c2O1)OC12C(=CC4CC1C(C)(C)OC2(C/C=C(/C)C(=O)O)C4=O)C3=O (configuration not stated)	3.16µM*	.	5.01µM*	.	.
O=C(NC(=S)N1C[C@H]2C[C@H](C1)c1cccc(=O)n1C2)c1ccc(Cl)cc1Cl	10µM*	23.1%	-28.1%	-0.1%	11.1
COc1cc2c(cc1OC)-c1c3c(cc4c1[C@@H](C2)N(C)CC4)OCO3	?	-3.3%	12.6µM*	2.1%	-9.2
O=c1c2ccccc2[nH]c(=S)n1-c1ccc2c(c1)OCO2	2.82µM*	1.3%	10µM*	-0.9%	3.2
C=CCc1c(C)nc(C)nc1N/N=C/c1ccc(N(C)C)cc1	4.47µM*	?	?	-0.8%	-2.5
Cc1ccccc1-c1cncnc1NCCc1cnc[nH]1	-30.5%	.	-7.4%	.	.
SMILES	RORg inh	ELG1 repair inh	Gal4-VP16 FLuc	B2AR arrestin	TSHR antag
CC1=C[C@H]2[C@]3(O)C(C=C(CO)C[C@]2(O)C1=O)[C@@H]1C(C)(C)[C@]1(O)[C@H](O)[C@H]3C (some centres not stated)	1.9%	.	1.3%	.	.
CCC(Cl)[N+](=O)[O-] (configuration not stated)	2.0%	.	-7.3%	.	.
CC(c1nccs1)N(C)C(=O)c1cn(Cc2cccc3ccccc23)nn1 (configuration not stated)	24.6%	?	8.7%	-0.2%	8.5
NC(Cc1ccc(Oc2cc(I)c(O)c(I)c2)c(I)c1)C(=O)O (configuration not stated)	9.5%	.	-16.5%	.	.
CN1CCc2cc3c(c4c2[C@H]1Cc1ccccc1-4)OCO3	-34.6%	.	-26.2%	.	.
CCCC[C@@H](C)[C@@H](OC(=O)C[C@@H](CC(=O)O)C(=O)O)[C@H](C[C@@H](C)CCCCCC[C@@H](O)C[C@H](O)[C@H](C)N)OC(=O)C[C@@H](CC(=O)O)C(=O)O	0.3%	.	-9.2%	.	.
S=C=Nc1cccc2ccccc12	6.31µM*	.	12.6µM*	.	.
O=C1CN=C(c2ccc[nH]2)c2cc(Cl)ccc2N1	-24.8%	8.2µM*	1.1%	-0.9%	11.2
S=C1CN=C(c2ccccc2)c2cc(Cl)ccc2N1	2µM*	?	6.31µM*	-0.5%	0.0
CCOC(=O)c1c(C)n(Cc2ccccc2)c2ccc(OCC(O)Cn3nc(C)cc3C)cc12 (configuration not stated)	-23.1%	20.6µM*	-22.6%	-0.4%	3.2
COC(=O)[C@H]1[C@@H](c2ccccc2)[C@@]2(c3ccccc3)Oc3ccccc3[C@@]1(O)[C@@H]2O	-13.0%[10 µM]	.	1.5%[10 µM]	.	.
CCOC(=O)c1c(C)n(Cc2ccccc2)c2ccc(OCC(O)Cn3nc(C)nc3C)cc12 (configuration not stated)	-5.6%	?	-5.7%	-0.2%	5.9
CCOCCCn1c(N)c(C(=O)Nc2sc3c(c2C(=O)OC)CCCC3)c2nc3ccccc3nc21	?	?	11.2µM*	-0.2%	-17.4
CNc1ccccc1C(=O)O	-21.2%	.	-3.6%	.	.
O=c1cccc2n1CC1CC2CN(CCO)C1 (configuration not stated)	9.9%	.	1.7%	.	.
CC(C)CCn1c(N)c(C(=O)OCC2CCCO2)c2nc3ccccc3nc21 (configuration not stated)	0.4%	?	18.6%	-0.2%	-0.2
Clc1ccc(C(Cl)(Cl)Cl)cc1Cl	-0.7%	.	-4.3%	.	.
C=C(C=O)CC1CC(O)[C@]2(C)OC3CC4OC5C[C@]6(C)O[C@]7(C)CCC8OC9C[C@]%10(C)OC%11C(C)=CC(=O)OC%11CC%10OC9C[C@@H](C)C8OC7CC6O[C@]5(C)CC5OC5C4OC3CC2O1 (some centres not stated)	-26.7%	4.11µM*	-2.1%	?	-22.8
COc1ccc(C2=NCC(=S)Nc3ccc(Cl)cc32)cc1Cl	2.82µM*	?	8.91µM*	-0.1%	0.7
CN(C)C(=O)Cl	-16.2%	.	26.1%	.	.
O=C(c1ccccc1F)c1cn(Cc2ccccc2)c2ccccc12	?	-1.7%	-22.1%	-0.3%	-21.1
CC[C@@]1(C(=O)OC)N[C@H](CN(C)C(=O)c2ccc(C(C)(C)C)cc2)[C@@H]2C(=O)N(Cc3ccccc3)C(=O)[C@@H]21	.	11.6µM*	.	-0.8%	4.0
C=Cn1ccnc1P(=S)(c1ccc(N(C)C)cc1)c1nccn1C=C	10µM*	4.2%	?	0.4%	-4.3

Source: PubChem
